Screening results from PubChem.
CYP2C19 act – human CYP2C19 activators, primary screen, biochemical, luminescence | recombinant CYP2C19, luciferin-H EGE luminescence; active compounds read high; 0 = fully inhibited enzyme, 1 = untreated enzyme | 96,000 tested, under 10 active | AID 1025, 2008 | Cytochrome P450 2C19 (Homo sapiens), P33261 | activation factor at 5 µM;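 active = activation factor of at least 2 at 5 µM in the primary screen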
Target sequence (P33261 whole entry, looked up): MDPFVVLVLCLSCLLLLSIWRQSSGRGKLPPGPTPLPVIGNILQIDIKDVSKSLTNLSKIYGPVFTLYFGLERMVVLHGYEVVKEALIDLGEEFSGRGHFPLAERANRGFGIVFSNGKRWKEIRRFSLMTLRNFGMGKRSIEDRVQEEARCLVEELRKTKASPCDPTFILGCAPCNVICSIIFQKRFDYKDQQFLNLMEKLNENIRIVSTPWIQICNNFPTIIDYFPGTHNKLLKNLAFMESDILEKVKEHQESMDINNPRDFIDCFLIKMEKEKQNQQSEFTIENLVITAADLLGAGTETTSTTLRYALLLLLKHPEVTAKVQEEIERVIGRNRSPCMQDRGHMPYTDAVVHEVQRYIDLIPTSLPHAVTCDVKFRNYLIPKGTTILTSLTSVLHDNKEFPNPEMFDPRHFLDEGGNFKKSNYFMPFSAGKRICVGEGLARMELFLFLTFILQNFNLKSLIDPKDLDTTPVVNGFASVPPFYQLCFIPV
CYP2C9 act – human CYP2C9 activators, primary screen, biochemical, luminescence | Cytochrome P450 2C9 (Homo sapiens), P11712 | recombinant CYP2C9, luciferin-H conversion; active compounds read high; factor 1 = untreated enzyme, 0 = blocked | activation factor at 5 µM | 1.4% of 96,000 active | AID 1024, 2008;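 active = activation factor of 2 or more for CYP2C9 at a 5 µM dose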
CYP2C19 inh – blockers of cytochrome P450 2C19 activity – biochemical, luminescence, ADME assay, primary screen. P33261. CYP2C19 Supersomes, luciferin-H EGE luminescence, 30 min. inhibition, % at 5 µM. 21% of 96,000 active. AID 778, 2007;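 active = CYP2C19 inhibition above a set limit at 5 µM in the primary screen, cut at about 50% in these data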
EphB4 antag – EphB4-ephrin-B2 interaction antagonists, primary screen, biochemical, TNYL-RAW peptide probe, fluorescence polarization | Ephrin type-B receptor 4 (Homo sapiens), P54760 | EphB4 LBD / TNYL-RAW-Alexa532 peptide | inhibition, % at 7 µM | 0.15% of 97,000 active | AID 720, 2007;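 active = inhibition above the screen-wide mean inhibition plus 3 SD, cut at about 15% in these data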
CYP2C9 inh – blockers of cytochrome P450 2C9 activity – biochemical, luminescence, ADME assay, primary screen | P11712 | CYP2C9 Supersomes, luciferin-H conversion | inhibition, % at 5 µM | 20% of 96,000 active | AID 777, 2007;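 active = blocking of liver enzyme CYP2C9 beyond about 50% at 5 µM, limit read from the data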
Of the large screens only hits and unclear results are named; the others gave an inactive call. Shown are actives, neighbours in structure and some others; about 27% of the full set was active somewhere.

O=S(=O)(c1cccc2cccnc12)N1CCN(c2ccccc2)CC1	CYP2C9 act 2.8, CYP2C19 inh 98.7
COc1ccc(-c2cc(C(=O)Oc3ccc([N+](=O)[O-])cc3)c3ccccc3n2)cc1	none
CCOC(=O)C1=C(N)Oc2cc(C)n(CCc3ccc(OC)c(OC)c3)c(=O)c2C1c1cccnc1 (stereo not given)	none
COc1ccc(NS(=O)(=O)c2ccc(OCC(=O)N3CCCC3)cc2)cc1	none
Cc1cc(NS(=O)(=O)c2ccc(NC(=O)Nc3cccc(Cl)c3)cc2)no1	none
c1cc2c3c(cccc3c1)NC1(CCCCCC1)N2	CYP2C19 inh 87, CYP2C9 inh 62 (no result: EphB4 antag)
C=CCn1c(Cc2nc3ccc(Cl)cc3[nH]2)n[nH]c1=S	CYP2C19 inh 98
COc1ccc(CC(=O)c2c(O)cc(O)cc2O)cc1OC	CYP2C19 inh 77.0, CYP2C9 inh 88.2
O=C(NCC(=O)N(CCc1ccccc1)C(C(=O)NC1CCCCC1)c1ccncc1)c1ccco1 (stereo not given)	CYP2C19 inh 82, CYP2C9 inh 92
Cc1ccc(C(=O)Nc2ccon2)cc1S(=O)(=O)N1CCCC1	CYP2C19 inh 58.4
CCOc1ccc(NC(=O)C2CCCN(S(=O)(=O)c3c(C)nn(C)c3C)C2)cc1 (stereo not given)	none
CCOC(=O)C1=C(C)Nc2ncnn2C1c1ccccc1F (stereo not given)	none
CCOc1ccc(CNC(=O)CCCOc2cc(=O)n(C)c3ccccc23)cc1	CYP2C19 inh 69.4, CYP2C9 inh 78.0
COc1ccc(NC(=O)C2CCN(S(=O)(=O)c3cccc4cccnc34)CC2)cc1	none
CCOC(=O)C1=C(C)OC(N)=C(C#N)C1c1ccc(C)o1 (stereo not given)	CYP2C19 inh 97.6, CYP2C9 inh 57.5
CC1CN(S(=O)(=O)c2ccc(-c3nc4ccccc4s3)cc2)CC(C)O1 (stereo not given)	none (no result: EphB4 antag)
Cc1ccc(-c2nc(NC(=O)c3nn(C)cc3[N+](=O)[O-])sc2C)cc1	none
COc1ccc(CCNC(=O)COC(=O)c2ccc(Br)o2)cc1	CYP2C9 inh 78
Nc1ccc(Cl)c(NC(=O)c2cccs2)c1	none
CCC1CCCCN1CCNC(=O)C1CCN(S(=O)(=O)c2c(C)noc2C)CC1 (stereo not given)	none
CCOC(=O)Nc1cccc(NC(=O)c2cc(OC)cc(OC)c2)c1	none (no result: CYP2C19 act, CYP2C9 act, CYP2C19 inh, CYP2C9 inh)
Cc1ccc(SCC(=O)NCCN2C(=O)CSC2=O)c(C)c1	none (no result: CYP2C19 act, CYP2C9 act, CYP2C19 inh, CYP2C9 inh)
CC1(C)Cc2c(cnn2-c2ccccc2)-c2c1c1ccccc1n2CC(O)CBr (stereo not given)	CYP2C19 inh 53, CYP2C9 inh 55
COc1cccc(N2CCN(c3c(C#N)c(C(F)(F)F)nn3C)CC2)c1	CYP2C19 inh 94.1, CYP2C9 inh 92.5
OC1CCCCC1Sc1nc2ccccc2s1 (stereo not given)	CYP2C19 inh 66
COc1cc(C(O)P(=O)(OC2CCCCC2)c2ccc(N(C)C)cc2)cc(OC)c1OC (stereo not given)	CYP2C19 inh 83.8
CCOc1ccccc1NC(=O)CSc1nnc(Cc2cccn2C)n1-c1ccc(F)cc1	none
CCN(c1ccc(C)c(C)c1)S(=O)(=O)c1ccc2c(c1)CCN2C(=O)CCC(=O)O	CYP2C9 inh 52
c1ccc(Cn2nnnc2CN2CCCC2)cc1	none (no result: CYP2C19 act, CYP2C9 act, CYP2C19 inh, CYP2C9 inh)
O=C(/C=C/c1cccc(Cl)c1)NCc1cccs1	none
CCOc1ccc(OCC)c(NC(=O)CCS(=O)(=O)c2ccc(Br)s2)c1	none
CC(=O)c1ccc(OCCCN2CCCCC2)cc1	CYP2C19 inh 66, CYP2C9 inh 69
COc1cccc(N2CCN(c3ncnc4c3[nH]c3ccc(F)cc34)CC2C)c1 (stereo not given)	CYP2C19 inh 59.3, CYP2C9 inh 60.4
CCn1c(SCc2nc(-c3cccs3)no2)nnc1-c1c[nH]c2ccccc12	CYP2C9 inh 57
COc1ccccc1Oc1ccc2c(c1)C(=O)N(c1ccc(O)cc1)C2=O	none (no result: EphB4 antag)
Cc1nnc(OC(C)C)c2nn(-c3ccccc3F)c(C)c12	CYP2C19 inh 51, CYP2C9 inh 89
Cc1oc2nc(SCC(=O)NCCCO)nc(N)c2c1C	none
COc1ccc(N2CCN(C(=O)c3ccc4c(c3)OCO4)CC2)cc1	none
COC(=O)C1CCN(S(=O)(=O)c2ccc(NC(C)=O)cc2)CC1	none
CC(=O)Nc1ccc(-n2c(C)c(C(C)=O)c(C(C)=O)c2C)cc1	none (no result: EphB4 antag)
CC(=O)Nc1cccc(S(=O)(=O)N2CCCCCC2)c1	CYP2C9 act 2.5, CYP2C19 inh 75.3
N#C/C(=C\c1ccccc1)C(=O)NC(=O)Oc1ccccc1	CYP2C9 inh 82.4
O=C(Nc1cccc2c1CCCC2)c1cc([N+](=O)[O-])ccc1Cl	none
Cc1ccc(C(=O)Cn2nnc3c(sc4nc5c(c(-c6ccccc6)c43)CCC5)c2=O)cc1	none
N#Cc1nc(-c2ccco2)oc1N1CCc2ccccc2C1	CYP2C19 inh 68, CYP2C9 inh 86
CC1CCCN(c2ccc(C(=O)NCc3cccs3)cn2)C1 (stereo not given)	none (no result: CYP2C19 act, CYP2C9 act, CYP2C19 inh, CYP2C9 inh)
Cc1ccc(S(=O)(=O)N2CCCC2C(=O)OCc2ccco2)cc1 (stereo not given)	none
N#Cc1ccccc1N=C1CCCN1Cc1ccccc1	CYP2C19 inh 85
COc1cc2[nH]c3c(N4CCN(c5ccc(Cl)cc5)CC4)ncnc3c2cc1OC	none
Cc1nc(OCc2ccccc2)c2ccccc2n1	none
CCC(NC(=O)c1cccc(Cn2nc(C)c([N+](=O)[O-])c2C)c1)c1ccc(C(C)C)cc1 (stereo not given)	none
Cn1c(C(C#N)C(=O)c2sc3ccccc3c2Cl)nc2ccccc21 (stereo not given)	CYP2C9 inh 71
CN(C(=O)CN1C(=O)c2ccccc2S1(=O)=O)c1ccccc1C(=O)O	none
Cc1cc(C(=O)O)c(C)n1-c1ccccc1	CYP2C9 inh 65
O=C1CC(Sc2ncccn2)C(=O)N1c1ccccc1C(F)(F)F (stereo not given)	CYP2C19 inh 59
CC(C)CC(C(=O)OCC(=O)Nc1ncc(Cl)cc1Cl)N1C(=O)c2ccccc2C1=O (stereo not given)	none
CN(C)c1ccc(C2C=C(c3ccc(Cl)cc3OC(F)F)Nc3ncnn32)cc1 (stereo not given)	CYP2C19 inh 98.8, CYP2C9 inh 93.5 (no result: EphB4 antag)
Cc1ccc2[nH]c3c(N4CCCCCC4)ncnc3c2c1	none
Fc1ccccc1N1CCN(Cc2nc(-c3ccc(Cl)cc3Cl)no2)CC1	CYP2C9 inh 61.2
CCOC(=O)c1ccc2c(c1)nc(COc1ccc(OC)cc1)n2CC	CYP2C19 inh 75.8, CYP2C9 inh 55.3
Cc1occc1-c1nnc(SCC(=O)NC2CCCC2)n1-c1ccccc1	none (no result: CYP2C19 act, CYP2C9 act, CYP2C19 inh, CYP2C9 inh)
O=C(CSc1ccc(Cl)cc1)N1CCN(c2ncc(C(F)(F)F)cc2Cl)CC1	CYP2C9 inh 81
Cc1cc(NC(=O)CSc2nccn2-c2ccc(Cl)cc2)no1	CYP2C19 inh 80.9, CYP2C9 inh 53.8
CC(C)C(c1nnnn1Cc1ccc(F)cc1)N1CCN(Cc2ccc3c(c2)OCO3)CC1 (stereo not given)	CYP2C19 inh 87, CYP2C9 inh 72
O=C(COC(=O)c1c2ccccc2cc2ccccc12)Nc1ncc(C(F)(F)F)cc1Cl	none
COc1cc(CNc2cc(C)ccc2C)cc(OC)c1OC	CYP2C19 inh 98.1, CYP2C9 inh 82.4
